# Data as given in PubChem BioAssay (NCATS).
# Where “and” joins values, the source holds several entries; their conditions need not be identical. Equal entries are not always repeated. Inconclusive results are not listed. Entries that show only a call come without a potency. Calls of active or inactive are those of the source. Unless noted, the call rests on the fitted dose curve; in most records, active means well fitted curve in the direction sought with a large enough effect; inconclusive means small, poorly fitted or top-dose-only effect, or another doubt; inactive means no such curve, though single readings can be large; an effect the other way counts as inactive or inconclusive.
# Experiments:
# [1] = Counterscreen qHTS for small molecule stabilizers of the endoplasmic reticulum resident proteome: GLuc-NoTag assay (AID 1508627); further: potency means the concentration at half of the fitted maximal effect;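 on activity change, negative = inhibition: SH-SY5Y cells given compound then 100 nM thapsigargin to empty ER calcium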
# Outline: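 SH-SY5Y cells stably expressing constitutively secreted GLuc without SERCaMP tag, exposed to compound for 19 hr, then to 100 nM thapsigargin for 4 hr at 37C. Medium luciferase was read by coelenterazine luminescence without lysis.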
# [2] = Confirmatory qHTS for small molecule stabilizers of the endoplasmic reticulum resident proteome: Secreted ER Calcium Modulated Protein (SERCaMP) assay (AID 1508628); further: nearly all actives have a fitted effect of over 40% in size
# Outline: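 SH-SY5Y cells stably expressing GLuc-SERCaMP, treated 16 h with compound (primary 1.53, 7.67, 38.3 uM; confirmation 11 concentrations, up to 76.6 uM), then 100 nM thapsigargin for 4 h. Secreted Gaussia luciferase in medium read by coelenterazine luminescence.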
# [3] = Primary qHTS for inhibitors of nuclear receptor binding SET domain protein 2 (NSD2) in an isogenic RCH-ACV NSD2 p.E1099K mutant (9B) (AID 1645876); further: nearly all actives have a fitted effect of over 70% in size; further: potency means the concentration at half of the fitted maximal effect
# [4] = Primary qHTS for inhibitors of nuclear receptor binding SET domain protein 2 (NSD2) in an RCH-ACV wild type WT cells (2C) (AID 1645877); further: nearly all actives have a fitted effect of over 70% in size; further: potency means the concentration at half of the fitted maximal effect
# [5] = Cell Viability qHTS for small molecule stabilizers of the endoplasmic reticulum resident proteome (AID 1508629); conditions: cell viability counter-screen, 100 nM thapsigargin for final 4 h;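 further: human SH-SY5Y neuroblastoma cells carrying the GLuc-SERCaMP reporter; compound exposure about 46 h in total before the viability read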
# [6] = A High-Content qHTS Against Drug Library for the Identification of Small Molecules that Inhibit DYT1 Early Onset Primary Dystonia-Associated Cell Pathology (AID 1645839; calls by dose curve)
# Outline: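 Flp-In T-REx 293 cells with tetracycline-inducible EGFP-delE hTOR1A (WT EGFP-hTOR1A as reference), 800 cells/well; compound added with tetracycline, 48 h at 37 C. Fixed, permeabilized cells imaged; %pathology (punctate TorsinA) primary, cell count counterscreen.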
# [7] = biological target: Cytochrome P450 2D6 (Homo sapiens) (UniProt P10635); experiment: Cytochrome P450 family 2 subfamily D member 6 (CYP2D6) small molecule antagonists: luciferase biochemical (cell-free) qHTS assay (AID 1645840; active means well fitted curve in the direction sought with a large enough effect in the repeat runs; an effect the other way counts as inactive or inconclusive; further: nearly all actives have a fitted effect of over 55% in size; further: potency means the concentration at half of the fitted maximal effect)
# Outline: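 P450-Glo luminescent screen: recombinant CYP2D6 enzyme–proluciferin substrate mix preincubated with compound 10 min at room temperature, then NADPH regeneration added for 1 h at room temperature. Detection reagent added for 20 min; luciferin light read as relative luminescence units.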
# [8] = Primary qHTS for small molecule stabilizers of the endoplasmic reticulum resident proteome: Secreted ER Calcium Modulated Protein (SERCaMP) assay (AID 1508630); further: potency means the concentration at half of the fitted maximal effect
# Outline: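 GLuc-SERCaMP-expressing SH-SY5Y cells, pretreated 16 h with compound, are challenged with thapsigargin to empty ER calcium stores; after 4 h, coelenterazine is added directly to the medium and luminescence is imaged.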
# [9] = biological target: Cytochrome P450 2C9 (Homo sapiens) (UniProt P11712); experiment: Cytochrome P450 family 2 subfamily C member 9 (CYP2C9) small molecule antagonists: luciferase biochemical (cell-free) qHTS assay (AID 1645842; active means well fitted curve in the direction sought with a large enough effect in the repeat runs; an effect the other way counts as inactive or inconclusive; further: nearly all actives have a fitted effect of over 55% in size; further: potency means the concentration at half of the fitted maximal effect)
# Outline: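 Luminescence, after 20 min with luciferin detection reagent, reflected CYP2C9 turnover during a 1 h NADPH-driven reaction at 37C. Enzyme-substrate mix contained 0.4% bovine serum albumin and was preincubated with compound 10 min at room temperature.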
# [10] = biological target: Cytochrome P450 3A4 (Homo sapiens) (UniProt P08684); experiment: Cytochrome P450 family 3 subfamily A member 4 (CYP3A4) small molecule antagonists: luciferase qHTS assay (AID 1645841; active means well fitted curve in the direction sought with a large enough effect in the repeat runs; an effect the other way counts as inactive or inconclusive; further: nearly all actives have a fitted effect of over 45% in size)
# Outline: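 P450-Glo CYP3A4 enzyme with proluciferin substrate preincubated 10 min with compound at room temperature, then NADPH regeneration 1 h. Luciferin detection reagent added for 20 min; luminescence recorded. Ketoconazole positive control.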
# [11] = biological target: N-terminal Xaa-Pro-Lys N-methyltransferase 1 (Homo sapiens) (UniProt Q9BV86); experiment: Confirmatory qHTS for Inhibitors of N-terminal methyltransferase 1 (NTMT1): MTaseGlo Assay (AID 1645874); further: nearly all actives have a fitted effect of over 65% in size; further: potency means the concentration at half of the fitted maximal effect;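 on activity change, negative = inhibition: luminescence from SAH made as NTMT1 methylates SPKRIA peptide using SAM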
# Outline: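 Luminescent MTase-Glo read-out of SAH. 125 nM NTMT1, 100 uM SAM, 1 uM SPKRIA substrate, 30 min RT reaction after 15 min compound preincubation. Normalized to no-enzyme and DMSO controls; Hill fit.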
# [12] = biological target: Catechol O-methyltransferase (Homo sapiens) (UniProt P21964); experiment: Confirmatory Screen for Target Class Profiling of Small Molecule Inhibitors of Methyltransferases (AID 1745852; calls by dose curve; further: potency means the concentration at half of the fitted maximal effect); conditions: MTase-Glo luminescence, SAH detection, recombinant enzyme; measured here: COMT max response; stronger effect = lower value
# [13] = biological target: Guanidinoacetate N-methyltransferase (Homo sapiens) (UniProt Q14353); experiment: as above; conditions: MTase-Glo luminescence, SAH detection, recombinant enzyme; activity change, negative = inhibition: at 57.3 µM (top of the series) unless noted
# Chain of Cytochrome P450 2C9 (Homo sapiens) (P11712 whole entry, looked up): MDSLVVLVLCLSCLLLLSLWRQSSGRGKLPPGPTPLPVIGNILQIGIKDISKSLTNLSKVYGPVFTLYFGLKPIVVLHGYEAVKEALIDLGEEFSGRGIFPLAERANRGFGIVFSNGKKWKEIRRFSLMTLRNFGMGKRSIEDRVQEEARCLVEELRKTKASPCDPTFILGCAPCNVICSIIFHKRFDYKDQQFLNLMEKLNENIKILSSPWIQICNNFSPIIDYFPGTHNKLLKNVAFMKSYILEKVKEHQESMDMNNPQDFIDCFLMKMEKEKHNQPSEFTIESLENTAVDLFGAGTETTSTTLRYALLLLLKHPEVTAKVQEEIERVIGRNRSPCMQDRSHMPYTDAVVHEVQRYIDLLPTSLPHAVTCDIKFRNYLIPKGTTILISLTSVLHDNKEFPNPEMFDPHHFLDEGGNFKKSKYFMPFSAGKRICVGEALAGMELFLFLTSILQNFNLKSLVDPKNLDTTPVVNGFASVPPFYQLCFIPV
# Chain of Catechol O-methyltransferase (Homo sapiens) (P21964 whole entry, looked up): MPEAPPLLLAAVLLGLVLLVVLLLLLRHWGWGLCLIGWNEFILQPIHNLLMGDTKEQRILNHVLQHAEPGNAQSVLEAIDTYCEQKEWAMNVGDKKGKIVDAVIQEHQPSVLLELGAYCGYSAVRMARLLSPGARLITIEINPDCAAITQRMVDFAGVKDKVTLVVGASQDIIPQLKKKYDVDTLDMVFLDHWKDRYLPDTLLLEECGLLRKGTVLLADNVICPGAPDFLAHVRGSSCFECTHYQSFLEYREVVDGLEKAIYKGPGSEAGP
# Chain of Cytochrome P450 2D6 (Homo sapiens) (P10635 whole entry, looked up): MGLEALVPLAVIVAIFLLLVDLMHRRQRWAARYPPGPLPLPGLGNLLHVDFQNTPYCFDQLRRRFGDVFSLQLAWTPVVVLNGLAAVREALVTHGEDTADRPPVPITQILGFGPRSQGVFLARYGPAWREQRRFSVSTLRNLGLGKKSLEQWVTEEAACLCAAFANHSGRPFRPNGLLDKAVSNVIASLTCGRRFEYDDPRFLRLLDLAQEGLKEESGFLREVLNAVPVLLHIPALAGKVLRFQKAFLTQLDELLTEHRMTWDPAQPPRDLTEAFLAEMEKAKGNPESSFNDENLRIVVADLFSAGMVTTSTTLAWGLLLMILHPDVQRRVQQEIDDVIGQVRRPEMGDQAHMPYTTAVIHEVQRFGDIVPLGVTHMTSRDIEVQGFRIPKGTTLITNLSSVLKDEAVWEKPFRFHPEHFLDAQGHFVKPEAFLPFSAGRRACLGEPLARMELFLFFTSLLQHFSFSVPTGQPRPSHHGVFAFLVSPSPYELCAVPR
# Chain of N-terminal Xaa-Pro-Lys N-methyltransferase 1 (Homo sapiens) (Q9BV86 whole entry, looked up): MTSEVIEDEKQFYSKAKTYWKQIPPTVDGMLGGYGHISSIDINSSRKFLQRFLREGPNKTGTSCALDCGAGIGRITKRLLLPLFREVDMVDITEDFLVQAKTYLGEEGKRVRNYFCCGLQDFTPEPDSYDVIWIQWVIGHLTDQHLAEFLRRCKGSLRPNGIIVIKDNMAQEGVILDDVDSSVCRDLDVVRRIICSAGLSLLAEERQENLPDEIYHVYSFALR
# Chain of Cytochrome P450 3A4 (Homo sapiens) (P08684 whole entry, looked up): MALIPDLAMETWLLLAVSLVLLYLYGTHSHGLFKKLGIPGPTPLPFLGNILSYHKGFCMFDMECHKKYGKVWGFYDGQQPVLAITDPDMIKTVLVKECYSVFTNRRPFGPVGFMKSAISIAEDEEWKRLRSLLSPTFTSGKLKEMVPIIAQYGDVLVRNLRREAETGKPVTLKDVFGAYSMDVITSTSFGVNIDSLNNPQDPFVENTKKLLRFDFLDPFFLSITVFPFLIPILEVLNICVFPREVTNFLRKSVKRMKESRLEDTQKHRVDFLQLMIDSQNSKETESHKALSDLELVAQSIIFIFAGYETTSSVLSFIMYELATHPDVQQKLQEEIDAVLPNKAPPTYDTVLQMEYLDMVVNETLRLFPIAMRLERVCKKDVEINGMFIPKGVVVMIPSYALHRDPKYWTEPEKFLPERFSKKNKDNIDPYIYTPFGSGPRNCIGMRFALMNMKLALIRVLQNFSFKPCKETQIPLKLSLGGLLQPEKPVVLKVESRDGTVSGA
structure (smiles),measurement,setting,value
COc1cc(C(C)C)c2c(c1)S(=O)(=O)N(COc1cc(=O)n3cccc(OCCN4CCCCC4)c3n1)C2=O,Potency,[1],39.8 µM (active)
same,outcome,[2],inactive
same,Potency,[3],14.8 µM (active)
same,Potency,[4],10.5 µM (active)
CC(=O)SC[C@@H](C)C(=O)N1CCC[C@H]1C(=O)N[C@@H](Cc1ccccc1)C(=O)O,Potency,[1],inactive
same,outcome,[2],inactive
same,max response,[5],10.6% (inactive)
same,Potency,[6],inactive
same,Potency,[7],inactive
same,Potency,[3],inactive
same,Potency,[4],inactive
CCCCc1nc2cc(C=CC(=O)NO)ccc2n1CCN(CC)CC,Potency,[8],inactive
same,Potency,[7],12 µM (active)
NCC(=O)Nc1ccc(-n2nc(C(F)(F)F)cc2-c2ccc3c(ccc4ccccc43)c2)cc1,Potency,[8],inactive
same,Potency,[7],15.1 µM (active)
same,Potency,[9],4.77 µM (active)
same,Potency,[3],1.15 µM (active) and 1.48 µM (active)
same,Potency,[4],4.09 µM (active) and 2.09 µM (active)
Cc1nc2ccc(CN(C)c3ccc(C(=O)N[C@@H](CCC(=O)O)C(=O)O)s3)cc2c(=O)[nH]1,Potency,[8],inactive
same,Potency,[6],inactive
same,Potency,[7],inactive
same,Potency,[9],inactive
same,Potency,[3],53.1 nM (active) and 33.2 nM (active)
CNC(=O)c1ccc(N2C(=S)N(c3cnc(C#N)c(C(F)(F)F)c3)C(=O)C23CCC3)cc1F,Potency,[8],inactive
same,Potency,[7],inactive
same,Potency,[9],6.74 µM (active)
same,Potency,[3],inactive
CN(C)Cc1c(C(=O)NCCOc2ccc(C(=O)NO)cc2)oc2ccccc12,Potency,[8],inactive
same,Potency,[7],1.69 µM (active)
same,Potency,[9],inactive
same,Potency,[3],515 nM (active) and 332 nM (active)
same,Potency,[4],515 nM (active) and 296 nM (active)
CC[C@@H]1C(=O)N(C)c2cnc(Nc3ccc(C(=O)NC4CCC(N5CCN(CC6CC6)CC5)CC4)cc3OC)nc2N1C(C)C (stereo partly drawn),Potency,[8],inactive
same,Potency,[7],inactive
same,Potency,[9],7.56 µM (active) and 12 µM (active)
same,Potency,[3],36.5 nM (active) and 16.3 nM (active) and 41.7 nM (active)
COc1cc2c(Oc3ccc(-c4cnc(Nc5ccc(F)cc5)n(C)c4=O)cc3F)ccnc2cc1OCCCN1CCOCC1,Potency,[8],inactive
same,Potency,[7],inactive
same,Potency,[9],inactive
same,Potency,[3],4.09 µM (active) and 1.48 µM (active)
Nc1ccc(S(=O)(=O)Nc2ncccn2)cc1,Potency,[8],inactive
same,Potency,[7],inactive
same,outcome,[10],inactive
same,Potency,[9],inactive
Cc1cc(Nc2cc(CN3CCOCC3)c3nc(C)c(Cc4ccc(Cl)cc4F)n3n2)n[nH]1,Potency,[8],inactive
same,Potency,[7],23.9 µM (active)
same,Potency,[9],12 µM (active)
same,Potency,[11],20.5 µM (active)
same,Potency,[3],3.26 µM (active) and 1.86 µM (active)
same,Potency,[4],2.59 µM (active) and 1.18 µM (active)
COc1c(N2C[C@@H]3CCCN[C@H]3C2)c(F)cc2c(=O)c(C(=O)O)cn(C3CC3)c12,Potency,[8],inactive
same,Potency,[7],inactive
same,Potency,[9],inactive
same,Potency,[3],inactive
same,Potency,[4],inactive
C[C@@H](Oc1cc(-c2cnn(C3CCNCC3)c2)cnc1N)c1c(Cl)ccc(F)c1Cl,Potency,[8],inactive
same,Potency,[7],21.3 µM (active) and 13.5 µM (active)
same,Potency,[9],1.69 µM (active)
same,Potency,[11],39.8 µM (active)
same,Potency,[3],1.45 µM (active) and 1.83 µM (active) and 1.48 µM (active)
same,activity,[12],-38.2% and -62.1%
same,Potency,[13],27.1 µM (active)
COc1c(OCCCN2CCOCC2)ccc2c3n(c(=NC(=O)c4cnc(N)nc4)nc12)CCN3,Potency,[8],inactive
same,Potency,[7],inactive
same,outcome,[10],inactive
same,Potency,[9],inactive
same,Potency,[3],9.4 nM (active) and 24.1 nM (active)
Cc1[nH]nc2ccc(-c3cncc(OC[C@@H](N)Cc4ccccc4)c3)cc12,Potency,[8],inactive
same,Potency,[7],0.674 µM (active)
same,Potency,[9],9.52 µM (active)
same,Potency,[3],325 nM (active) and 263 nM (active)
O=C(O)Cn1nnc(-c2cc(N3CCC(Oc4cc(F)ccc4Br)CC3)no2)n1,Potency,[8],inactive
same,Potency,[7],inactive
same,Potency,[9],13.5 µM (active)
same,Potency,[3],inactive
COc1ccc(-c2cc3c(C)nc(N)nc3n(C3CCC(OCCO)CC3)c2=O)cn1 (stereo not drawn),Potency,[8],inactive
same,Potency,[7],inactive
same,Potency,[9],5.35 µM (active) and 4.25 µM (active)
same,Potency,[11],inactive
same,Potency,[3],20.5 nM (active) and 41.7 nM (active)
same,Potency,[4],20.5 nM (active) and 41.7 nM (active)
COc1ccc2c(c1)CC[C@@H](CN(C)CC(=O)O)[C@H]2c1ccccc1,Potency,[8],inactive
same,Potency,[7],inactive
same,Potency,[9],inactive
same,Potency,[3],inactive
O=C(O)c1ccc2c(c1)nc(Nc1cccc(Cl)c1)c1ccncc12,Potency,[8],inactive
same,Potency,[7],inactive
same,Potency,[9],12 µM (active)
same,Potency,[11],28.2 µM (active)
same,Potency,[3],4.59 µM (active) and 2.95 µM (active)
same,Potency,[4],3.65 µM (active)
same,activity,[12],-68.6%
same,Potency,[13],27.1 µM (active)
CC(=O)c1c(C)c2cnc(Nc3ccc(N4CCNCC4)cn3)nc2n(C2CCCC2)c1=O,Potency,[8],5.95 µM (active)
same,Potency,[7],inactive
same,Potency,[9],inactive
same,Potency,[3],1.48 µM (active)
same,Potency,[4],1.32 µM (active)
